We go through 15 compounds from PubChem BioAssay.

Experiment [1] deals with Cell division control protein 42 homolog (Homo sapiens) (UniProt P60953). The experiment can be described thus: activated mutant Cdc42 GTP-binding inhibitors, dose response, biochemical, multiplex bead flow cytometry, Bodipy-FL-GTP (AID 1333;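 active = fitted half-maximal concentration within the tested dose range, moderate curve steepness, a statistically real signal drop, and little compound fluorescence or tag-binding interference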). Background: In flow cytometry, cells or beads pass a laser one at a time.
Sequence of Cell division control protein 42 homolog (Homo sapiens) (P60953 whole entry, looked up): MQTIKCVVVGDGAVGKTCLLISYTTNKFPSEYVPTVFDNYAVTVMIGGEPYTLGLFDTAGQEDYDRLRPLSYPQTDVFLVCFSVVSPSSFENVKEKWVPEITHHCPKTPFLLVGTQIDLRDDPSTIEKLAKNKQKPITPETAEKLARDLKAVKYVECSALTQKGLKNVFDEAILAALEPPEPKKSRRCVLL
Experiment [2] has the same target. The experiment in a line: wildtype Cdc42 GTP-binding inhibitors, dose response, biochemical, multiplex bead flow cytometry, Bodipy-FL-GTP (AID 1334;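 active = fitted half-maximal concentration within the tested range, moderate curve steepness, significant signal drop, and little compound fluorescence or bead-linkage interference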). Conditions: bead-based flow cytometry, Bodipy-FL-GTP binding to GST-Cdc42; at 100 µM (top of the series) unless noted.
For experiment [3], the target named is GTPase HRas (Homo sapiens) (UniProt P01112). The experiment can be described thus: inhibitors of GTP binding to wildtype Ras, dose response, biochemical, multiplex bead flow cytometry (AID 1335). Conditions: bead-based flow cytometry, Bodipy-GTP binding to GST-Ras; at 100 µM (top of the series) unless noted.
Sequence of GTPase HRas (Homo sapiens) (P01112 whole entry, looked up): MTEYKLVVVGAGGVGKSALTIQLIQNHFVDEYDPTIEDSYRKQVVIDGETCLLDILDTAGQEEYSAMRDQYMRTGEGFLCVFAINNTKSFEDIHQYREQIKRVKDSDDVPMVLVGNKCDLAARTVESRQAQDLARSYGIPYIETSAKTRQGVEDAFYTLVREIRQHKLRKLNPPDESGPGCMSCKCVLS
For experiment [4], the system named is Ras-related protein Rab-7a (dog), GTP binding. The experiment can be described thus: Rab7 GTP binding inhibitors, potency, dose response, biochemical, wildtype, multiplex bead flow cytometry (AID 1336; call rule not given here).
Experiment [5] addresses Ras-related C3 botulinum toxin substrate 1 (Homo sapiens) (UniProt P63000). The experiment in a line: wildtype Rac1 GTP binding inhibitors, dose response, biochemical, multiplex bead flow cytometry (AID 1340;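 active = dose curve with midpoint inside tested range, moderate steepness, plateau gap beyond fit error, low compound glow and bead-link interference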). Conditions: GST-Rac1 beads, Bodipy-FL-GTP binding; at 100 µM (top of the series) unless noted.
Experiment [6] has as its target GTPase HRas (Homo sapiens) (UniProt P01112). The experiment can be described thus: activated Ras mutant GTP binding inhibitors, dose response, biochemical, multiplex bead flow cytometry (AID 1341;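 active = dose-response curve with midpoint inside the tested range, moderate steepness, significant amplitude and little compound fluorescence or bead-attachment interference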;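 also: GST-tagged constitutively activated Ras mutant immobilized on beads and multiplexed with other GTPases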).

For part of these data: Results with a measured potency or affinity are listed apart. The source made the active and inactive calls.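 The calls were made as follows, unless noted: active = fitted half-maximal concentration within 10 nM to 100 µM, steepness 0.5 to 2, significant signal drop, low assay interference; inactive = the rest.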

`N#C/C(=C\c1cccnc1)c1nc2ccccc2[nH]1`: the result in experiment [1], in experiment [4] and in experiment [6] was inactive. In experiment [2], this compound gave a fluorescence, percent of control (lower = inhibition) of 32.6%. Also, the GTP binding, percent of control in experiment [3] was found to be 82.7%. Moreover, the GTP binding signal, raw median fluorescence (lower = inhibition) (MCF (arbitrary fluorescence units)) in experiment [5] was 251.
Turning to `OC(CNCCC1C=Nc2ccccc21)Cn1c2ccc(Cl)cc2c2cc(Cl)ccc21` (stereo not given), the compound was classed as inactive in experiment [1], in experiment [4] and in experiment [6]. This compound also showed a fluorescence, percent of control (lower = inhibition) in experiment [2] of 60.4%. In experiment [3], the GTP binding, percent of control was 67.9%. The compound also had a GTP binding signal, raw median fluorescence (lower = inhibition) (MCF (arbitrary fluorescence units)) in experiment [5] of 386.
Turning to `NS(=O)(=O)c1ccc(Nc2nc(-c3ccc(O)cc3O)cs2)cc1`, the result in experiment [1], in experiment [4] and in experiment [6] was inactive. In experiment [2], this compound had a fluorescence, percent of control (lower = inhibition) of 25.1%. Besides, the GTP binding, percent of control in experiment [3] was determined as 67.8%. The GTP binding signal, raw median fluorescence (lower = inhibition) (MCF (arbitrary fluorescence units)) in experiment [5] was determined as 152.
As to `Cc1ccc(OCc2ccc(C(=O)Nc3nc4ccccc4n3Cc3ccccc3)o2)c([N+](=O)[O-])c1`, the outcome in experiment [1], in experiment [4] and in experiment [6] was inactive. Besides, in experiment [2], the fluorescence, percent of control (lower = inhibition) was 48.5%. Further, the GTP binding, percent of control in experiment [3] was 60.3%. Further, the GTP binding signal, raw median fluorescence (lower = inhibition) (MCF (arbitrary fluorescence units)) in experiment [5] came out at 193.
`Cc1ccc(CNCc2c(C)[nH]c(C)c2C(=O)O)cc1`: the compound was classed as inactive in experiment [1], in experiment [4] and in experiment [6]. The compound also returned a fluorescence, percent of control (lower = inhibition) in experiment [2] of 64.4%. The GTP binding, percent of control in experiment [3] was determined as 88.9%. Further, the GTP binding signal, raw median fluorescence (lower = inhibition) (MCF (arbitrary fluorescence units)) in experiment [5] came out at 34.6.
With `COc1ccc(/C=N/NC(=O)c2ccncc2)cc1Cn1nc([N+](=O)[O-])c(Br)c1C`, the result in experiment [1], in experiment [4] and in experiment [6] was inactive. Also, the fluorescence, percent of control (lower = inhibition) in experiment [2] worked out at 38.6%. In addition, the GTP binding, percent of control in experiment [3] is 75.7%. The compound further displayed a GTP binding signal, raw median fluorescence (lower = inhibition) (MCF (arbitrary fluorescence units)) in experiment [5] of 144.
With `CC(=O)c1ccc(N2CCN(C(=O)c3ccc4c(=O)n(-c5ccccc5)c(=O)[nH]c4c3)CC2)cc1`, the outcome in experiment [1], in experiment [4] and in experiment [6] was inactive. This compound registered a fluorescence, percent of control (lower = inhibition) in experiment [2] of 35.7%. This compound also registered a GTP binding, percent of control in experiment [3] of 84.8%. Also, in experiment [5], the GTP binding signal, raw median fluorescence (lower = inhibition) (MCF (arbitrary fluorescence units)) is 304.
Consider `CC1(C)Cc2c(sc(NC(=O)c3ccc(Br)o3)c2C#N)CO1`, for which the outcome in experiment [1], in experiment [4] and in experiment [6] was inactive. This compound also yielded a fluorescence, percent of control (lower = inhibition) in experiment [2] of 49.4%. Further, the GTP binding, percent of control in experiment [3] is 62.3%. Besides, the GTP binding signal, raw median fluorescence (lower = inhibition) (MCF (arbitrary fluorescence units)) in experiment [5] came out at 212.
With `O=C(Nc1c(F)cccc1F)c1cnc(N2CCN(c3ccccn3)CC2)c2ccccc12`, the compound was called inactive in experiment [1], in experiment [4] and in experiment [6]. This compound also displayed a fluorescence, percent of control (lower = inhibition) in experiment [2] of 97%. The compound further had a GTP binding, percent of control in experiment [3] of 199%. Moreover, the GTP binding signal, raw median fluorescence (lower = inhibition) (MCF (arbitrary fluorescence units)) in experiment [5] came out at 217.
`C=CCSc1nc(N)c(C#N)c(-c2ccc(C)cc2)c1C#N`: the outcome in experiment [1], in experiment [4] and in experiment [6] was inactive. This compound displayed a fluorescence, percent of control (lower = inhibition) in experiment [2] of 35%. The GTP binding, percent of control in experiment [3] came to 83.1%. Also, the GTP binding signal, raw median fluorescence (lower = inhibition) (MCF (arbitrary fluorescence units)) in experiment [5] amounted to 262.
On to `CCOC(=O)C1(Cc2cccc(F)c2)CCN(Cc2nc(CC)[nH]c2C)CC1`, for which the result in experiment [1], in experiment [4] and in experiment [6] was inactive. The same compound came in with a fluorescence, percent of control (lower = inhibition) in experiment [2] of 48.2%. The compound also had a GTP binding, percent of control in experiment [3] of 90.4%. In experiment [5], this compound displayed a GTP binding signal, raw median fluorescence (lower = inhibition) (MCF (arbitrary fluorescence units)) of 274.
Turning to `Cc1ccc(S(=O)(=O)Cc2ccc(C(=O)N3CCN(c4cc(C)ccc4C)CC3)o2)cc1`, the compound was called inactive in experiment [1], in experiment [4] and in experiment [6]. In experiment [2], this compound yielded a fluorescence, percent of control (lower = inhibition) of 35%. Moreover, the GTP binding, percent of control in experiment [3] stood at 59.9%. Further, in experiment [5], the GTP binding signal, raw median fluorescence (lower = inhibition) (MCF (arbitrary fluorescence units)) is 0.
With `COc1ccc(CCNC(=O)C2CCCN2C(=O)NC2CCCCC2)cc1OC` (stereo not given), the compound was classed as inactive in experiment [1], in experiment [4] and in experiment [6]. The same compound yielded a fluorescence, percent of control (lower = inhibition) in experiment [2] of 50.7%. In experiment [3], this compound had a GTP binding, percent of control of 180%. In experiment [5], the GTP binding signal, raw median fluorescence (lower = inhibition) (MCF (arbitrary fluorescence units)) came to 184.
For `CC(C)[C@H](NC(=O)c1ccccc1)C(=O)OCC(=O)NCCc1ccc(F)cc1`, the compound was called inactive in experiment [1], in experiment [4] and in experiment [6]. Moreover, the fluorescence, percent of control (lower = inhibition) in experiment [2] turned out to be 50.5%. The compound also gave a GTP binding, percent of control in experiment [3] of 66.5%. The GTP binding signal, raw median fluorescence (lower = inhibition) (MCF (arbitrary fluorescence units)) in experiment [5] was found to be 209.
Regarding `O=C(O)c1ccccc1NCc1ccc2c(c1)OCO2`, the result in experiment [1], in experiment [4] and in experiment [6] was inactive. For the same compound, the fluorescence, percent of control (lower = inhibition) in experiment [2] is 69.6%. The same compound returned a GTP binding, percent of control in experiment [3] of 89.5%. The GTP binding signal, raw median fluorescence (lower = inhibition) (MCF (arbitrary fluorescence units)) in experiment [5] worked out at 54.
